According to PubChem BioAssay (EPA / NIEHS):
Results filed as inconclusive are left out. Activity calls are given as the source filed them. The calls were made as follows: active = hit-call score of the fitted dose curve at least 0.9, where 1 is the maximum; inconclusive = response in the unintended direction; inactive = score below 0.9.

Experiments:
[1] = TOX21_p53_BLA_p2_viability: Viability Assessment in the Tox21 HCT-116 p53 Agonism Beta-lactamase Assay, Phase 2 (AID 2283591);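 also: actives lower the ATP signal meaning cytotoxicity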
In short: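 HCT-116 p53-bla cells (4000/well) rested 5 h at 37C, then received compounds in DMSO (217-fold dilution) for 16 h at 37C, 5% CO2. After the CCF4 read, CellTiter-Glo was added; ATP luminescence was read after 30 min at room temperature.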

[2] = target: Cellular tumor antigen p53 (Homo sapiens) (UniProt P04637); assay: TOX21_p53_BLA_p2_ratio: Tox21 HCT-116 p53 Agonism Beta-lactamase Assay, Ratio, Phase 2 (AID 2283592)
In short: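 An inducible beta-lactamase reporter in HCT116 cells signals p53 pathway activation. After 16 h chemical exposure at 37C, cells load CCF4-AM substrate for 2 h at room temperature; activity is the cleaved/uncleaved emission ratio relative to DMSO.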

[3] = target: Cellular tumor antigen p53 (Homo sapiens) (UniProt P04637); assay: TOX21_p53_BLA_p3_ratio: Tox21 HCT-116 p53 Agonism Beta-lactamase Assay, Ratio, Phase 3 (AID 2283596)
In short: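 HCT116 p53-bla cells (4000/well) given compound in DMSO (217-fold dilution) after 5 h, incubated 16 h at 37C. CCF4-AM substrate 2 h at room temperature; 460/530 nm emission ratio, gain fitted against DMSO.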

[4] = TOX21_p53_BLA_p4_viability: Viability Assessment in the Tox21 HCT-116 p53 Agonism Beta-lactamase Assay, Phase 4 (AID 2283597);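 also: hits lower the luminescence signal meaning cytotoxicity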
In short: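 Compound exposure of HCT116 cells lasts 16 h at 37C, 5% CO2, with DMSO stocks diluted 217-fold. Cellular ATP is then quantified by CellTiter-Glo luminescence after 30 min at room temperature.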

[5] = target: Cellular tumor antigen p53 (Homo sapiens) (UniProt P04637); assay: TOX21_p53_BLA_p5_ratio: Tox21 HCT-116 p53 Agonism Beta-lactamase Assay, Ratio, Phase 5 (AID 2283599)
In short: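 HCT-116 cells carrying a p53-inducible beta-lactamase reporter were seeded at 4000 cells/well and dosed after 5 h with compound in DMSO (217-fold dilution). After 16 h at 37C, CCF4-AM substrate was added for 2 h, and the 460/530 nm emission ratio was scored as gain-of-signal versus DMSO.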

[6] = TOX21_p53_BLA_p3_viability: Viability Assessment in the Tox21 HCT-116 p53 Agonism Beta-lactamase Assay, Phase 3 (AID 2283593);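 also: cells exposed to compound for 16 h before reading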
In short: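 HCT-116 cells (4000/well) rested 5 h at 37C, then got DMSO compounds by pin tool (217-fold dilution) for 16 h at 37C, 5% CO2. After the bla read, CellTiter-Glo was added and luminescence read at 30 min, room temperature.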

[7] = TOX21_p53_BLA_p5_viability: Viability Assessment in the Tox21 HCT-116 p53 Agonism Beta-lactamase Assay, Phase 5 (AID 2283600)
In short: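 Counter-readout for cytotoxicity: ATP-dependent luminescence from CellTiter-Glo, read in the beta-lactamase wells after 30 min at RT, following a 16 h compound exposure at 37C.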

[8] = target: Cellular tumor antigen p53 (Homo sapiens) (UniProt P04637); assay: TOX21_p53_BLA_p4_ratio: Tox21 HCT-116 p53 Agonism Beta-lactamase Assay, Ratio, Phase 4 (AID 2283601)
In short: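 HCT116 cells carrying an inducible beta-lactamase reporter were plated at 4000 cells/well, rested 5 h, then exposed to compounds in DMSO (217-fold dilution) for 16 h at 37C. CCF4-AM substrate was loaded 2 h at room temperature; 460/530 nm emission ratio scored gain-of-signal versus DMSO.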

Measured: outcome

Chain of Cellular tumor antigen p53 (Homo sapiens) (P04637 whole entry, looked up): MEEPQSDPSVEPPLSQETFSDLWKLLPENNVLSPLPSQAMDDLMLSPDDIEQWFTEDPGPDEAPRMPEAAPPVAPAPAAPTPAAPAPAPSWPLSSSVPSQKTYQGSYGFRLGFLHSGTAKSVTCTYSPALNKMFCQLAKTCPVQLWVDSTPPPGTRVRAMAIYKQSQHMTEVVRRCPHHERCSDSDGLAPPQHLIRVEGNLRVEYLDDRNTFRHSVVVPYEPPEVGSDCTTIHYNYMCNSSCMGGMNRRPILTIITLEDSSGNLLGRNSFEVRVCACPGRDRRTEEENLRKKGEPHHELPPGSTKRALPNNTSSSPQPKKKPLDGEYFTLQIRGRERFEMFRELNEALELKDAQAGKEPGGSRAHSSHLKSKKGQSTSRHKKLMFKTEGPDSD

OCC=CCO
inactive: [1] | [2] | [3] | [4] | [5]

CCC(N)(CO)CO
inactive: [1] | [2] | [6] | [7] | [8]

CN1C(=O)CC(C)(c2ccccc2)C1=O (centres undefined)
inactive: [1] | [2] | [6] | [5] | [8]

CCC(=O)O[C@]1(C(=O)CCl)[C@@H](C)C[C@H]2[C@@H]3CCC4=CC(=O)C=C[C@]4(C)[C@@]3(F)[C@@H](O)C[C@@]21C
inactive: [1] | [2] | [6] | [8]

COC(=O)CC#N
inactive: [1] | [2] | [6] | [8]

COc1ccccc1N1CCN(CCCCNC(=O)c2ccc(-c3ccc(C(C)=O)cc3)cc2)CC1
inactive: [1] | [2] | [6] | [7] | [8]

O=C(OC1C[C@H]2CC[C@@H](C1)[N+]21CCCC1)C(O)(c1ccccc1)c1ccccc1 (some centres undefined)
inactive: [1] | [2] | [6] | [8]

CCOC(=O)[C@H](CCc1ccccc1)N[C@H]1CS[C@H](c2cccs2)CN(CC(=O)O)C1=O
inactive: [1] | [2] | [3]

CC(C)(O)C(=O)O
inactive: [1] | [2] | [3] | [4] | [5]

NC(=O)c1ccccc1N
inactive: [1] | [2] | [6] | [7]
